# Measurements from the supplement of paper PMC10105736.
# Values without a mark were called inactive.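 How the source made its calls: active = MAPPIT score above the 99th percentile of random reference set scores in the same batch; inactive = at or below it.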
# B1: Lcp2 (protein)
# chain: MFKFVMILAVVGVATALAPVSRSDDVHADVLSRSDDVRADGFDSSLHTSNGIEQAASGDAHGNIHGNFGWISPEGEHVEVKYVANENGYQPSGAWIPTPPPIPEAIARAVAWLESHPPAPEHPRHH
# B2: Adf1 (protein)
# chain: MHTLTAAIEMDKLDANLEQQFDLNLIEAVKLNPVIYDRSHYNYKHFVRKAQTWKQIAETLGVPEQKCTKRWKSLRDKFAREMKLCQESRWRYFKQMQFLVDSIRQYRESLLGKCANGSQSANQVADPSQQQQAQQQTVVDIFAQPFNGSATTSAQALTHPHEITVTSDAQLATAVGKDQKPYFYEPPLKRERSEEEHSDNMLNTIKIFQNNVSQAVSAEDQSFGMVVTDMLNTLGVRQKAEAKVHIIKYLTDMQLLAQHNKY
# B3: Eh (protein)
# chain: MNCKPLILCTFVAVAMCLVHFGNALPAISHYTHKRFDSMGGIDFVQVCLNNCVQCKTMLGDYFQGQTCALSCLKFKGKAIPDCEDIASIAPFLNALE
# B4: PolE2 (protein)
# chain: MDVDLLPLRKRITNTFKLCGFLIRSENSSYLAEQLLPFDAAERDKWLTVITENLQSQKLLTPHVERAALEKAINELNRVGLDEGETVFALIDAFTVPRFRYNQRIKKFELDTQPRQLLTAPRMKSDYMQQRYAMLLQKTLRHDLFAPAVIQDGVGAEAQAKKFKLQFAENLLATSAMKEAVVLGLLTQLKEGKFYVEDPTGCVQLDLTGARFHAGFFCEGCFVLAEGNYNNGVLKVDGLGFPPAEPANSSRAFFGTANTWGGESAKLLKYSAGLQELERTNTETTIVFLSDVRLDLPVVMEKLRQLFVGYDSCPPQAIVLMGPFTASTRNHHELRHHLDALGGLAAGCEQLKKQTDLILVPSSEDPTAPNILPRAPIPECLAAGLLKAWPRTQLATNPCRLQYCTQQIVVCRLDLMAKFCRNTLHFPEDTSQIEQHFARTIVCQGHLVPIHPIAMPVHWDYDPALWLYPLPDLIVMGDSCQSFSSSQHGCTVLNTGSFVKSKFAFKVYIPATRTIEDSEIPDELE
# B5: mRpS24 (protein)
# chain: MNFLKKLLPQVATEVQQLSRSGFHTSSVCCRVQSGRYRITTKRNRPLTYEMANPPHFIGHRKSWNSWNTSTMKDALRPSQTAIEDVFIRKFVTGTWHALVCSEVIIKRQHNTIRIAALIRQAITPRKMYFLIGYTEELLSYWMQCPVTLELQTVGDKKDVVFKYI
# B6: TfIIFbeta (protein)
# chain: MSKEDKEKTQIIDKDLDLSNAGRGVWLVKVPKYIAQKWEKAPTNMDVGKLRINKTPGQKAQVSLSLTPAVLALDPEEKIPTEHILDVSQVTKQTLGVFSHMAPSDGKENSTTSAAQPDNEKLYMEGRIVQKLECRPIADNCYMKLKLESIRKASEPQRRVQPIDKIVQNFKPVKDHAHNIEYRERKKAEGKKARDDKNAVMDMLFHAFEKHQYYNIKDLVKITNQPISYLKEILKDVCDYNMKNPHKNMWELKKEYRHYKTEEKKEEEHKSGSSDSE
# B7: su(sable) (protein)
# chain: MSVALADEPLIDLEEDLEDGEIDDDEEDEQQSSKIQVQKKTFVGDDDVQFVGVEAKNQNDDEDVVYVGPSTDAVCLQNSNSTKSKKPRPLEDDHASSIELAIANALKKKGIEPPMPRMRSSNQDTSDQSLEGSGEGLATANPLLQSTRSSRRRKRKKEREREQKKDKEQQNRSRRDENDVSVVPGGVEDMDEYEMMNVRGGSPPPGGAAPPLSSCGQRFSGADWDMDDGSAATGAAGLGAGGGGGYNSHSSYDSYSDEETNGPGLMNQRRRTRRDNEKEHQRGVNNRKRRDRDRLEGGLAGSGSKRNRRDSGEGGGGGQEKMGGSNRVEPRKLELCKFYLMDCCAKRDKCSYMHKEFPCKYYYLGMDCYAGDDCLFYHGEPLSEQLRNVLLKHMETAPKEILGDFKRISRDIAIVQMTRRHEQLCDQLNRENTWNSIGCGLMGKRQDHQMQQQQQQLQHQQLQQQQEQQQTQQQAAADGGGCIPSLLDMVINPPLSENKRKSRWTEKMGAKAAAGAAGSSERDSTSPDAKPLPPHLDLANLSHVLSAENMAKLNKLGITNLEQMLQVPFGQLTEAGLTLVEIGEIQRKAEDAKPQTQAELESSTPPSKRETEANNSNSKSNGLIMVDYTQYLKDAHVSFSGNDPLDDDRDDDEQLIIDDGNDSTAEEDQQPKKAKAPPAATHESSTEEAPLPSVFDLPSFMNNMLGQGSSARQLLPASATSPNQENAHLPGGDQSTHKSAPIGGGTSTNVLGRILFGDKQSDPEARAAFYRDIIRNPFKAHSGDGDVDSSNENSNSNSHSLTPTPTPEPGSQSPKPEDHDQDMPELPVIAPALPPTTPSLYVRRSMYDFDPVKEQEHGRQELLTEEKEQYQRDTDMRLPFEPMKHYMPATEIDAAIFSHTPIRWQLHEVTIEESSYAQIRASALHKEQRELRDPRMRRILGLPETPDNSGPLGSVPIMGPSSFSVDNIARCATTIASPDLETAVRDSTPSSPPPSVVNLPSMSVPPPSMRVPPPNIQVEKPTVRTDPRRDPRRAVLQAPTKGASTANTTAPNASGGSKQISEIRSLLQVSNWYNNLGTNNKIMVNQQLALVFTELKKFHQLPNDAPKIFDVSFIVNNTTLQQIFAKLFIFVDDNGEVVQIPEEPNGNGAALGGGGDSGGGVGGGGGGGGVVLPNLSQPPPNLSQMLRLPPPNIRMLRMSGMMMQMGNVGPPFNQPPPRGGLMGMPPNGNGLNQGVGNLGGLGQLGINQGGGPVPNGNPFNPFGGNNGGGAGVMNNMNSMGNMGMGFNNFNNNGGRGGHFPGGGSGGNGNGNNRNQRGGNHRNRNI
# Assays:
# Test in all cases: MAPPIT interaction score (arbitrary units); higher = stronger binary interaction signal, active = hit call of the paper
# CG11275 = conditions: MAPPIT configuration: N-N
# CG8159 = conditions: MAPPIT configuration: N-N; pair source set: Curagen_low_conf
# CG11327 = conditions: MAPPIT configuration: N-C; pair source set: screen_3
# CG11555 = conditions: MAPPIT configuration: N-N; pair source set: Curagen_high_conf
# CG5708 = conditions: MAPPIT configuration: N-C; pair source set: screen_4
# CG11570 = conditions: pair source set: RRS
# MFS16 = conditions: MAPPIT configuration: N-N; pair source set: DPIM
# Tsp = conditions: MAPPIT configuration: N-N; pair source set: DPIM
# CG11596 = conditions: MAPPIT configuration: N-N; pair source set: Finley_Y2H
# CG11723 = conditions: MAPPIT configuration: N-N; pair source set: screen_2
# CG31624 = conditions: MAPPIT configuration: N-N; pair source set: screen_2
# 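Further: HEK293T cells with Epo stimulation, STAT-responsive firefly luciferase reporter, fold induction versus unstimulated cells divided by the larger fold induction of two negative controls lacking either bait or prey.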
binder,measurement,setting,value
B1,MAPPIT interaction score,CG11275; pair source set: Curagen_high_conf,0.91
B2,MAPPIT interaction score,CG11275; pair source set: screen_1,2.6 (active)
same,MAPPIT interaction score,CG8159,-0.0528
B3,MAPPIT interaction score,CG11327,1.52
B4,MAPPIT interaction score,CG11555,0.14
same,MAPPIT interaction score,CG5708,1.19
B5,MAPPIT interaction score,CG11570; MAPPIT configuration: N-C,0.0908
same,MAPPIT interaction score,CG11570; MAPPIT configuration: N-N,-0.09
same,MAPPIT interaction score,MFS16,0.186
same,MAPPIT interaction score,Tsp,0.192
B6,MAPPIT interaction score,CG11596,0.174
B7,MAPPIT interaction score,CG11723,0.327
same,MAPPIT interaction score,CG31624,1.52
